Hits are enriched below; roughly 2.6% of the tested compounds scored in any of these assays.
p53ts 32C kill: qHTS Screen for Compounds that Selectively Target Cancer Cells with p53 Mutations: Cytotoxicity of p53ts Cells at the Permissive Temperature | Potency, µM (titrated, usually from 46.1 µM), most hits filed as cytotoxic | 0.93% of 130,000 active | H1299-p53A138V at 32C, ATP luminescence viability, 24 h | AID 924, 2007; note: nearly all actives have a fitted effect of over 55% in size
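Cells: H1299 p53ts (A138V), 600/well, pre-incubated 16–30 h at 37C. Cpd up to 46 uM, 24 h, 32C. Readout: ATPlite luminescence, 20 min RT. Normalization: DMSO vs tamoxifen 100 uM. AC50 by Hill equation.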
Luciferase inh: qHTS Assay for Inhibitors of Firefly Luciferase; Luciferin 4-monooxygenase (Photinus pyralis), P08659; purified firefly luciferase, luminescence, 8 min; Potency, µM (titrated, usually from 57.1 µM), usual class: inhibitors; 2.2% of 72,000 active; note: nearly all actives have a fitted effect of over 40% in size
Target sequence (P08659 whole entry, looked up): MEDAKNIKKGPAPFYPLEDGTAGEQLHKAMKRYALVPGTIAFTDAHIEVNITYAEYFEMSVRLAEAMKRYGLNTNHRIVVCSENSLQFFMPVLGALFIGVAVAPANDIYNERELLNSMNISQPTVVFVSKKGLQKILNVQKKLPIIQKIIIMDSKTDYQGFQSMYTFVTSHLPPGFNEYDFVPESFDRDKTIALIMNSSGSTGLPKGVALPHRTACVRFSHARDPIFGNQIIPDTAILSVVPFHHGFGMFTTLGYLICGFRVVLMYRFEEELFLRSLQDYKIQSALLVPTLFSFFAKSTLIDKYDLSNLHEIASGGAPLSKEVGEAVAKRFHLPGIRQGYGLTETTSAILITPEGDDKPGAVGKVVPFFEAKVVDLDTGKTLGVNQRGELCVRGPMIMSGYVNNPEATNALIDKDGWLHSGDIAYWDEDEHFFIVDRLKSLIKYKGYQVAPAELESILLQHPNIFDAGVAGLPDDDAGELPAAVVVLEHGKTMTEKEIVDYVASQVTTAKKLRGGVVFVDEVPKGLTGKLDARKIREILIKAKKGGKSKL
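Luminescence read-out after 8 min at room temperature; enzyme reaction used luciferin plus 10 uM ATP (linear range) in imidazole buffer pH 7.2 with KCl, MgCl2, Tween 20 and BSA. Each sample was run as a titration.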
p53ts 39C tox: qHTS Screen for Compounds that Selectively Target Cancer Cells with p53 Mutations: Cytotoxicity of p53ts Cells at the Nonpermissive Temperature; Potency, µM (highest dose often 46.1 µM), actives largely listed as cytotoxic; H1299-p53A138V viability at 39C, ATP luminescence, 24 h; 1.5% of 130,000 active; note: nearly all actives have a fitted effect of over 55% in size
Large screens that a line does not name were inactive; ! = a repeat was not active. Calls come from the whole dose curve; as a rule, active = well fitted curve in the direction sought with a large enough effect; inconclusive = small, poorly fitted or top-dose-only effect, or another doubt; inactive = no such curve, though single readings can be large; an effect the other way counts as inactive or inconclusive.

Cc1c(Cl)cccc1NC(=O)Nc1nnc(N(C)Cc2ccccc2)s1	none (no result: Luciferase inh)
COc1ccc(-c2csc(NCc3ccco3)n2)cc1	p53ts 32C kill inconclusive, Luciferase inh 5.01µM, p53ts 39C tox inconclusive
COc1cc(OC)cc([C@H](CNc2ncnc3c2ncn3[C@@H]2O[C@@H](CO)[C@H](O)[C@@H]2O)c2ccccc2C)c1	none (no result: p53ts 32C kill, p53ts 39C tox)
CC(C)c1ccc(C2N=C(N)Nc3nc4ccccc4n32)cc1 (centres undefined)	p53ts 39C tox 10µM (no result: Luciferase inh)
O=C(NCc1cccs1)C1CCC(CNS(=O)(=O)c2ccc(Br)s2)CC1 (centres undefined)	none
COc1ccc(C(=O)Nc2nc(-c3nnn(-c4ccc(F)cc4F)c3C)ns2)cc1	p53ts 39C tox inconclusive (no result: Luciferase inh)
COc1ccc2c(c1)Cc1sc(NC(=O)c3cccc(C)c3)nc1-2	none (no result: Luciferase inh)
CN(C)S(=O)(=O)N1CCC(n2c(C(F)(F)F)nc3cccnc32)CC1	none (no result: Luciferase inh)
CCOC(=O)CCN(c1ccccc1)S(=O)(=O)c1cc(-c2cc(C)no2)ccc1C	none (no result: Luciferase inh)
COc1ccc(Cc2nnc(N/N=C/c3ccc(O)cc3)[nH]c2=O)cc1OC	p53ts 39C tox 2.8µM (no result: p53ts 32C kill, Luciferase inh)
COc1ccc(C(=O)NCCCn2ccnc2)cc1	none
COc1ccccc1NC(=O)CSc1nnc(-c2ccc(C)cc2)o1	p53ts 32C kill 7.9µM, p53ts 39C tox 6.3µM
COc1cc(-c2nnc(SCC(=O)Nc3cccc(C#N)c3)o2)cc(OC)c1OC	none (no result: Luciferase inh)
CN(C)CCC(=O)c1ccc2c(c1)OCO2	none
O=C(CC(Nc1ccc(F)cc1)C(=O)O)c1ccccc1 (centres undefined)	p53ts 32C kill inconclusive, Luciferase inh 7.9µM
O=C(CSc1c2c(nc3cc(Cl)ccc13)CCCC2)NCc1ccccc1Cl	p53ts 39C tox inconclusive (no result: Luciferase inh)
COc1ccc2c(Sc3ccc(C)cc3)c(C(=O)NCC(C)c3ccccc3)[nH]c2c1 (centres undefined)	none (no result: Luciferase inh)
CCOC(=O)c1sc(SCC(=O)Nc2ccc(N(C)C)cc2)nc1N	p53ts 32C kill inconclusive, Luciferase inh 13µM, p53ts 39C tox inconclusive
O=S(=O)(c1cccc(C(F)(F)F)c1)n1c(/C=C/c2ccccc2)nc2ccccc21	p53ts 32C kill 13µM, p53ts 39C tox 13µM (no result: Luciferase inh)
COc1ccc(N(CC(=O)NCCc2ccccc2)S(=O)(=O)c2ccccc2)c(OC)c1	none (no result: Luciferase inh)
CCCn1c(NCc2cccc(OC)c2OC)nc2ccccc21	none
CN(C)c1ccc(-c2nc3ccccn3c2Nc2ccc3c(c2)OCCO3)cc1	p53ts 39C tox inconclusive (no result: Luciferase inh)
CCC(Sc1nncn2c1cc1oc(C)cc12)C(=O)Nc1ccc(F)cc1 (centres undefined)	p53ts 39C tox 20µM (no result: Luciferase inh)
C=CCn1c(C)cc(C(=O)COc2ncnc3sccc23)c1C	p53ts 32C kill inconclusive, Luciferase inh 13µM, p53ts 39C tox 7.9µM
Cc1cc(C)n2cc(CSCc3ccco3)nc2n1	none
O=C(c1ccc(F)cc1)c1ccc(N2CCCC2)cc1	p53ts 39C tox inconclusive
Cc1ccc(NC(=O)C(=O)NCC(c2cccnc2)N2CCOCC2)cc1Cl (centres undefined)	p53ts 32C kill inconclusive, p53ts 39C tox 20µM (no result: Luciferase inh)
CN(C)c1ccc(-c2nc(NC3CCNCC3)c3ccccc3n2)cc1	p53ts 32C kill inconclusive, p53ts 39C tox 10µM
Oc1c(C(Nc2nc3ccccc3s2)c2ccco2)ccc2cccnc12 (centres undefined)	p53ts 39C tox inconclusive
O=c1c2c(nc3c(-c4ccc(Cl)cc4)c[nH]n13)CCCC2	p53ts 39C tox 20µM
CN(C)/C=N/c1cc(=O)n(Cc2ccccc2)c(=O)n1C	none (no result: Luciferase inh)
COc1ccc(NC(=O)c2ocnc2C)cc1OC	none
COc1ccc(C(=O)Nc2nc3ccc(S(C)(=O)=O)cc3s2)cc1	none (no result: Luciferase inh)
CCOc1ccc(/C=C/c2nc(C#N)c(NC3CCCCC3)o2)cc1	none (no result: Luciferase inh)
COc1cc(/C=C/c2nc(C#N)c(NCCc3ccccc3)o2)cc(OC)c1OC	none (no result: Luciferase inh)
Cc1cc(O)ccc1Nc1nc(-c2sc(N)nc2C)cs1	none
Cc1ncc(CO)c2c1Oc1nc(-c3ccccc3)nc(SCC(=O)Nc3cccc(C(F)(F)F)c3)c1C2	none (no result: Luciferase inh)
CCOc1ccc2nc(NC(=O)COC)sc2c1	p53ts 32C kill inconclusive, Luciferase inh 20µM, p53ts 39C tox inconclusive
c1ccc(CNc2ncnc3c2cnn3-c2ccccc2)cc1	none
COc1ccc(Cl)cc1NC(=O)Cn1c(=O)n(CCCC(=O)NCCc2ccc(OC)c(OC)c2)c(=O)c2ccccc21	p53ts 39C tox inconclusive (no result: Luciferase inh)
COC(=O)c1ccccc1NC(=O)c1cc2c(s1)-c1ccccc1OC2	none (no result: Luciferase inh)
CSc1ccc2c(c1)N(CC[C@H]1CCCCN1C)c1ccccc1S2	p53ts 39C tox 13µM! (no result: p53ts 32C kill)
Cc1ccccc1S(=O)(=O)Cc1ccc(C(=O)N2CCN(c3cccc(C)c3C)CC2)o1	p53ts 32C kill inconclusive, p53ts 39C tox 12.6µM
Cc1occc1C(=O)Nc1ccc(S(=O)(=O)N2CCN(C)CC2)cc1	none
CCCOc1ccc(C(=O)Nc2ccc(N(C)C)cc2)cc1	none
Cc1csc2ncc(C(=O)Nc3ccc4c(c3)OCCO4)c(=O)n12	none
COc1ccc(-c2cn3nc(SCC(=O)Nc4cccc(C)c4C)ccc3n2)cc1	p53ts 39C tox 16µM (no result: Luciferase inh)
O=C(Nc1ccc(N2CCCC2)cc1)c1ccc(Br)o1	p53ts 32C kill inconclusive, Luciferase inh 2.5µM
O=C(Nc1ccc(-c2nc3cc(Cl)ccc3o2)cc1)c1cc2ccccc2o1	none (no result: Luciferase inh)
CC(C)(C)NC(=O)c1ccc(NC(=O)C2COc3ccccc3O2)cc1 (centres undefined)	none
O=C(c1ccco1)N1C(=O)c2cccc3cccc1c23	none
COCCn1c(C)cc(C(=O)CSc2nc(C)cc(C)c2C#N)c1C	none
Cc1cccc(C)c1OCCCn1c(CCNC(=O)C2CCCCC2)nc2ccccc21	p53ts 32C kill inconclusive, p53ts 39C tox 16µM (no result: Luciferase inh)
Cc1ccc(O)c(N=Nc2ccccc2)n1	p53ts 32C kill 20µM, Luciferase inh 13µM!, p53ts 39C tox 13µM
CCN(CC)c1ccc(NC(=O)c2ccc(Br)o2)cc1	p53ts 32C kill 13µM, Luciferase inh 10µM, p53ts 39C tox inconclusive
Cc1cccc(Nc2ncnc3c2cnn3C)c1C	none (no result: Luciferase inh)
Cc1ccc(NC(=O)/C=C\C(=O)N(c2ccc(C(C)C)cc2)C(C(=O)NCc2ccco2)c2ccc(F)cc2)cc1 (centres undefined)	none (no result: Luciferase inh)
COc1ccc(N2CCN(C(=O)CCn3c(=O)[nH]c4cc(OC)c(OC)cc4c3=O)CC2)cc1	none (no result: Luciferase inh)
Clc1ccccc1-c1nc(-c2ccccc2)n[nH]1	p53ts 32C kill inconclusive, Luciferase inh 15.8µM, p53ts 39C tox inconclusive
Cc1cccc(N2CCN(S(=O)(=O)c3nnc(NC(=O)c4ccc(Cl)cc4)s3)CC2)c1	none (no result: Luciferase inh)
COc1cc2ccccc2cc1C(=O)Nc1cccc(-c2nc3cc(C)c(C)cc3o2)c1C	none (no result: Luciferase inh)
CC(C)(C)C(=O)NCCc1nc2ccccc2n1CCCCOc1ccc(Cl)cc1	p53ts 39C tox 32µM (no result: Luciferase inh)
CCOc1ccc2nc(NC(=O)Nc3cccs3)sc2c1	p53ts 32C kill 16µM, Luciferase inh 0.63µM, p53ts 39C tox 10µM
Cc1nnc(NC(=O)Nc2cccc(Cl)c2)s1	none
O=S(=O)(c1ccccc1)N1CN2CN(C1)CN(S(=O)(=O)c1ccccc1)C2	none
COc1ccc(NC(=O)c2c(C)oc3ccc(O)c(CN4CCN(Cc5ccccc5)CC4)c23)cc1Cl	none (no result: Luciferase inh)
COC(=O)c1ccc2c(c1)N(CC(=O)Nc1cccc(Cl)c1C)C(=O)c1ccccc1S2	none (no result: Luciferase inh)
C[C@H]1[C@H](NC(=O)/C(=N/OC(C)(C)C(=O)O)c2csc(N)n2)C(=O)N1S(=O)(=O)O (stereo in doubt)	none (no result: Luciferase inh)
